Source: PubChem BioAssay (NCATS)
Results filed as inconclusive are left out. Entries that show only a call come without a potency. The source made the active and inactive calls. Calls come from the whole dose curve; as a rule, active = well fitted inhibition curve with a large enough effect; inconclusive = small, poorly fitted or top-dose-only effect; inactive = flat fitted curve, though single readings scatter. Peptide text beside a SMILES is read from it.

Key:
Experiment in all cases: qHTS profiling for inhibitors of Plasmodium falciparum proliferation (AID 504749); note: nearly all actives have a fitted effect of over 60% in size
Details in all cases: P. falciparum in erythrocytes, SYBR Green DNA, 72 h; series mostly up to 28.7 µM
CP237 = system: CP237
Method in brief: (§1)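 Readout was DNA-dye fluorescence from lysed cultures, ex 485/em 535 nm. Parasitized red cells had grown 72 h with compound; data scaled between 0.29 uM artemisinin and DMSO wells and corrected using vehicle-only plates.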

CP238 = system: CP238
Method in brief: as §1

CP247 = system: CP247
Method in brief: as §1

CP250 = system: CP250
Method in brief: as §1

CP252 = system: CP252
Method in brief: as §1

CP256 = system: CP256
Method in brief: as §1

CP260 = system: CP260
Method in brief: as §1

CP262 = system: CP262
Method in brief: as §1

CP265 = system: CP265
Method in brief: as §1

CP266 = system: CP266
Method in brief: as §1
Potency is the fitted concentration of half-maximal effect.

SMILES	Potency (CP237)	Potency (CP238)	Potency (CP247)	Potency (CP250)	Potency (CP252)	Potency (CP256)	Potency (CP260)	Potency (CP262)	Potency (CP265)	Potency (CP266)
N[C@@H](Cc1cc(I)c(Oc2cc(I)c(O)c(I)c2)c(I)c1)C(=O)O	inactive	inactive	inactive	inactive	inactive	inactive	inactive	inactive	inactive	inactive
CN1C(C(=O)Nc2ccccn2)=C(O)c2sccc2S1(=O)=O	inactive	inactive	inactive	inactive	inactive	inactive	inactive	inactive	inactive	inactive
CCCCc1ccc2nc(NC(=O)OC)[nH]c2c1	inactive	inactive	inactive	inactive	inactive	inactive	inactive	inactive	inactive	inactive
COc1cc(OC)c(C(=O)CCCN2CCCC2)c(OC)c1	inactive	inactive	inactive	inactive	inactive	inactive	inactive	inactive	inactive	inactive
O=C(NC(Cc1cc(=O)[nH]c2ccccc12)C(=O)O)c1ccc(Cl)cc1 (configuration not stated)	inactive	inactive	inactive	inactive	inactive	inactive	inactive	inactive	inactive	inactive
CCN(CCO)CCCC(C)Nc1ccnc2cc(Cl)ccc12 (configuration not stated)	inactive	inactive	inactive	inactive	inactive	inactive	inactive	inactive	inactive	inactive
Nc1cc(C(Cl)=C(Cl)Cl)c(S(N)(=O)=O)cc1S(N)(=O)=O	inactive	inactive	inactive	inactive	inactive	inactive	inactive	inactive	inactive	inactive
O=C(O)c1cccnc1Nc1cccc(C(F)(F)F)c1	inactive	inactive	inactive	inactive	inactive	inactive	inactive	inactive	inactive	inactive
Cc1ccc(NC(=O)c2ccc(CN3CCN(C)CC3)cc2)cc1Nc1nccc(-c2cccnc2)n1	8.91 µM (active)	–	–	–	–	–	–	–	–	–
Nc1ccc(S(N)(=O)=O)cc1	inactive	inactive	inactive	inactive	inactive	inactive	inactive	inactive	inactive	inactive
Clc1ccc(C(Cn2ccnc2)OCc2ccsc2Cl)c(Cl)c1 (configuration not stated)	3.98 µM (active)	10 µM (active)	5.01 µM (active)	11.2 µM (active)	7.94 µM (active)	10 µM (active)	11.2 µM (active)	13.5 µM (active)	7.94 µM (active)	–
O=C1c2ccccc2-c2n[nH]c3cccc1c23	inactive	inactive	inactive	inactive	inactive	inactive	inactive	inactive	inactive	inactive
CCCOc1ccc2nc(NC(=O)OC)[nH]c2c1	inactive	inactive	inactive	inactive	inactive	inactive	inactive	inactive	inactive	inactive
Cc1ccc(C)c(OCCCC(C)(C)C(=O)O)c1	inactive	inactive	inactive	inactive	inactive	inactive	inactive	inactive	inactive	inactive
Cc1cc2c(s1)Nc1ccccc1N=C2N1CCN(C)CC1	inactive	inactive	inactive	inactive	inactive	inactive	inactive	inactive	inactive	inactive
COc1ccc(C2(C#N)CCC(C(=O)O)CC2)cc1OC1CCCC1 (configuration not stated)	inactive	inactive	inactive	inactive	inactive	inactive	inactive	inactive	inactive	–
CCC1=C(C)CN(C(=O)NCCc2ccc(S(=O)(=O)NC(=O)NC3CCC(C)CC3)cc2)C1=O (configuration not stated)	inactive	inactive	inactive	inactive	inactive	inactive	inactive	inactive	inactive	inactive
CCCCCCCCCCCCCCCCCCCCCCO	inactive	inactive	inactive	inactive	inactive	inactive	inactive	inactive	inactive	inactive
CCOc1cc(CC(=O)N[C@@H](CC(C)C)c2ccccc2N2CCCCC2)ccc1C(=O)O	inactive	inactive	inactive	inactive	inactive	inactive	inactive	inactive	inactive	inactive

SMILES	Potency (CP237)	Potency (CP238)	Potency (CP247)	Potency (CP250)	Potency (CP252)	Potency (CP256)	Potency (CP260)	Potency (CP262)	Potency (CP265)	Potency (CP266)
CNC[C@@H](O)[C@@H](O)[C@H](O)[C@H](O)CO	inactive	inactive	inactive	inactive	inactive	inactive	inactive	inactive	inactive	–
CN(C)c1ccc2nc3ccc(=[N+](C)C)cc-3sc2c1	0.0126 µM (active)	0.1 µM (active)	0.141 µM (active)	0.141 µM (active)	0.0891 µM (active)	0.0631 µM (active)	0.0251 µM (active)	0.019 µM (active)	0.0891 µM (active)	0.0757 µM (active)
N=C(N=C(N)N)N1CCOCC1	inactive	inactive	inactive	inactive	inactive	inactive	inactive	inactive	inactive	inactive
Cc1cccc(C)c1OCC(=O)N[C@@H](Cc1ccccc1)[C@@H](O)C[C@H](Cc1ccccc1)NC(=O)[C@H](C(C)C)N1CCCNC1=O	2.82 µM (active)	5.01 µM (active)	7.08 µM (active)	7.08 µM (active)	4.47 µM (active)	11.2 µM (active)	3.98 µM (active)	9.53 µM (active)	5.01 µM (active)	–
O=C(NCCO[N+](=O)[O-])c1cccnc1	inactive	inactive	inactive	inactive	inactive	inactive	inactive	inactive	inactive	–
COC(=O)[C@H](Cc1ccccc1)NC(=O)[C@@H](N)CC(=O)O (H-Asp-Phe-OMe)	inactive	inactive	inactive	inactive	inactive	inactive	inactive	inactive	inactive	inactive
C=CCc1cc(OC)c(O)c(C(=O)NCCO)c1	inactive	inactive	inactive	inactive	inactive	inactive	inactive	inactive	inactive	inactive
COC(=O)C1=C(C)NC(C)=C(C(=O)OCCCN2CCC(c3ccccc3)(c3ccccc3)CC2)C1c1cccc([N+](=O)[O-])c1 (configuration not stated)	2.82 µM (active)	8.91 µM (active)	6.31 µM (active)	7.08 µM (active)	5.01 µM (active)	7.08 µM (active)	2.82 µM (active)	6.01 µM (active)	7.94 µM (active)	9.53 µM (active)
CC(C)[C@H](N)C(=O)OCCOCn1cnc2c(=O)[nH]c(N)nc21	inactive	inactive	inactive	inactive	inactive	inactive	inactive	inactive	inactive	inactive
Cc1c(C(=O)NN2CCCCC2)nn(-c2ccc(Cl)cc2Cl)c1-c1ccc(Cl)cc1	12.6 µM (active)	–	7.94 µM (active)	–	–	11.2 µM (active)	–	inactive	11.2 µM (active)	–
CN(C)CCc1c[nH]c2ccc(Cn3cncn3)cc12	inactive	inactive	inactive	–	inactive	inactive	inactive	inactive	inactive	inactive
CCc1nc(N)nc(N)c1-c1ccc(Cl)cc1	–	inactive	–	inactive	–	inactive	inactive	inactive	inactive	inactive
O=C1CCc2ccc(OCCCCN3CCN(c4cccc(Cl)c4Cl)CC3)cc2N1	14.1 µM (active)	–	–	–	–	inactive	11.2 µM (active)	inactive	inactive	inactive
Cc1nc2n(c(=O)c1CCN1CCC(c3noc4cc(F)ccc34)CC1)CCCC2	–	inactive	inactive	inactive	inactive	inactive	–	inactive	inactive	inactive
O=C(OC1C[C@H]2CC[C@@H](C1)[N+]21CCCC1)C(O)(c1ccccc1)c1ccccc1 (some centres not stated)	–	3.55 µM (active)	–	–	–	3.55 µM (active)	–	4.26 µM (active)	3.98 µM (active)	–
C[Se]CCC(N)C(=O)O (configuration not stated)	inactive	inactive	inactive	inactive	inactive	–	inactive	inactive	inactive	inactive
CCN(CC)CCOc1ccc(Cc2ccccc2)cc1	inactive	inactive	–	inactive	inactive	inactive	–	inactive	inactive	inactive
CCCCCCCCOc1ccccc1C(=O)Nc1ccc(C(=O)OCC[N+](C)(CC)CC)cc1	7.94 µM (active)	8.91 µM (active)	10 µM (active)	–	–	–	7.08 µM (active)	inactive	–	–
O=c1oc2cc(O)ccc2s1	inactive	inactive	inactive	–	inactive	inactive	inactive	inactive	inactive	inactive

SMILES	Potency (CP237)	Potency (CP238)	Potency (CP247)	Potency (CP250)	Potency (CP252)	Potency (CP256)	Potency (CP260)	Potency (CP262)	Potency (CP265)	Potency (CP266)
COCCCOc1ccnc(CS(=O)c2nc3ccccc3[nH]2)c1C (configuration not stated)	–	inactive	–	inactive	inactive	inactive	–	inactive	inactive	inactive
Cc1cc(C2CCCCC2)n(O)c(=O)c1	–	–	–	–	3.55 µM (active)	–	–	–	–	–
CC[C@]1(O)C[C@H]2CN(CCc3c([nH]c4ccccc34)[C@@](C(=O)OC)(c3cc4c(cc3OC)N(C=O)[C@H]3[C@@](O)(C(=O)OC)[C@H](OC(C)=O)[C@]5(CC)C=CCN6CC[C@]43[C@@H]65)C2)C1	0.0501 µM (active)	2.24 µM (active)	–	3.55 µM (active)	3.55 µM (active)	2.24 µM (active)	0.0794 µM (active)	–	–	–
NNc1nncc2ccccc12	–	inactive	–	–	inactive	–	–	inactive	–	inactive
CC1=C(C)C(=O)C(C(CCCCCC(=O)O)c2ccccc2)=C(C)C1=O (configuration not stated)	inactive	inactive	3.98 µM (active)	–	–	inactive	inactive	inactive	inactive	inactive
COC1=C(OC)C(=O)C(CCCCCCCCCCO)=C(C)C1=O	inactive	inactive	–	inactive	inactive	inactive	inactive	inactive	inactive	inactive
CCC[C@@H]1C[C@@H](C(=O)N[C@@H]([C@H]2O[C@H](SC)[C@H](O)[C@@H](O)[C@H]2O)[C@@H](C)O)N(C)C1	–	–	–	inactive	–	0.398 µM (active)	–	2.39 µM (active)	–	–
CN(c1nccc(=O)[nH]1)C1CCN(c2nc3ccccc3n2Cc2ccc(F)cc2)CC1	inactive	inactive	–	inactive	inactive	inactive	inactive	inactive	inactive	–
CC(C)c1ccc2oc3nc(N)c(C(=O)O)cc3c(=O)c2c1	inactive	inactive	5.62 µM (active)	–	–	inactive	–	inactive	inactive	–
N=C(N)c1ccc2cc(OC(=O)c3ccc(N=C(N)N)cc3)ccc2c1	7.08 µM (active)	–	8.91 µM (active)	inactive	–	–	–	–	–	–
Cc1cc(=O)oc2cc(O)ccc12	inactive	–	–	–	–	–	–	–	–	inactive
Cc1nc(Nc2ncc(C(=O)Nc3c(C)cccc3Cl)s2)cc(N2CCN(CCO)CC2)n1	–	inactive	–	–	–	inactive	inactive	inactive	inactive	–
Cn1c(NCCN(CCO)CCCc2ccc([N+](=O)[O-])cc2)cc(=O)n(C)c1=O	inactive	inactive	–	inactive	inactive	inactive	inactive	inactive	inactive	inactive
CN1CCC(=C2c3ccccc3CCc3sccc32)CC1	–	–	–	inactive	–	–	–	inactive	–	–
c1ccc2[nH]c(-c3cscn3)nc2c1	inactive	inactive	–	–	inactive	inactive	inactive	inactive	inactive	inactive
CCCCC(CC)COC(=O)C(C#N)=C(c1ccccc1)c1ccccc1 (configuration not stated)	–	inactive	–	–	inactive	8.91 µM (active)	–	inactive	–	–
O=C(O)c1cn(-c2ccc(F)cc2)c2cc(N3CCNCC3)c(F)cc2c1=O	–	–	inactive	inactive	–	–	–	–	–	inactive
COc1ccc2cc([C@H](C)C(=O)O)ccc2c1	–	inactive	inactive	inactive	inactive	inactive	–	inactive	inactive	inactive
